Test results as given in PubChem BioAssay AID687014 (The Scripps Research Institute Molecular Screening Center, 2013).
Out of some 370,000 compounds screened, about 6,800 (1.8%) were called active. The list comes from a sample in which actives are over-represented; it also holds similar structures and randomly drawn compounds. A number with no mark means an inactive call.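 Rule for the calls: active = activation above a cutoff set at the mean of all screened compounds plus 3 SD (cut at about 10% in these data); inactive = the rest.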

System: Nuclear hormone receptor DAF-12 (Heterodera glycines), GAL4 fusion
Assay: hgDAF-12 GAL4 fusion reporter activation – cell-based, luminescence, HEK293, UAS-luciferase, primary screen (AID 687014);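 note: 0% = DMSO wells and 100% = sodium butyrate wells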
Conditions: HEK293 GAL4-hgDAF12 UAS-luciferase reporter, agonist luminescence; at 6.8 µM; hits give high values; normalized to butyrate control

Going from CC1CC(C)CN(CCC(=O)Nc2ccc3c(c2)CCC3)C1 (stereo unspecified) to CC(C)Oc1ccc(C(=O)NCC(=O)Nc2ccc3c(c2)CCC3)cc1, the activation rises from -2.86% to 2.22%.

Going from Cc1cccnc1CC(C)NC(=O)c1cc(COc2cncc(Cl)c2)on1 (stereo unspecified) to COc1ccc(OCc2cc(C(=O)NCC3(C)COC3)no2)c(Cl)c1, the activation falls from 1.14% to 0.38%.

First: Cc1ccc2oc(C(=O)N3CCN(C)C[C@@H]3C(C)C)c(C)c2c1
Second: COC(=O)[C@]12C[C@H](CC(=O)NCc3cccs3)C(=O)N(CCc3ccc(OC)c(OC)c3)C1=C[C@H](C(C)C)O[C@@H]2C1CC1
The activation of the first is higher: 2.43% for the first, 1.93% for the second.

Going from CC1=C(C(=O)N2CCOCC2)CC(CC(=O)NCCCN(C)C)C(=O)N1Cc1ccc(C(C)(C)C)cc1 (stereo unspecified) to CCCCCCCCN1C(=O)[C@@H](CC(=O)NCCCC)C[C@@]2(C(=O)OC)C1=C[C@H](C(C)(C)C)O[C@@H]2C, the activation falls from 1.86% to 0.13%.

Compared with CCOC(=O)c1ccc2c(c1)nc(SCC(=O)NC(C)C)n2CC, CCn1c(C)nc2cc(C(=O)NNS(=O)(=O)c3ccc(C)cc3C)ccc21 is lower in activation: -0.22% for the first, -0.8% for the second.

Going from Nc1nc2c(ncn2[C@@H]2O[C@H](C(=O)N[C@@H](Cc3ccccc3)C(=O)NCc3ccccc3)[C@@H](O)[C@H]2O)c(=O)[nH]1 to CN(C)C(=O)N1CCN(C(=O)[C@@H](Cc2ccccc2)NC(=O)[C@H]2O[C@@H](n3ccc(N)nc3=O)[C@H](O)[C@@H]2O)CC1, the activation rises from -2.72% to 1.19%.

Going from CCOC(=O)N1CCN(C(=O)C[C@H]2C[C@@]3(C(=O)OC)C(=C[C@H](C4CCCC4)O[C@@H]3C)N(Cc3ccccc3)C2=O)CC1 to CCCCCCCCN1C(=O)[C@@H](CC(=O)N2CCN(C(=O)OCC)CC2)C[C@@]2(C(=O)OC)C1=C[C@H](C1CCCC1)O[C@@H]2C, the activation falls from -1.3% to -1.38%.

First: CC(=O)Nc1ccc(C(=O)CSc2nc3ccc(C)cc3[nH]2)cc1
Second: Cc1ccnc(NC(=O)CNC(=O)c2ccccc2)c1
The activation of the first is higher: 8.98% for the first, 2.39% for the second.

Going from CSCC[C@H](NC(=O)OC(C)(C)C)C(=O)N/N=C/c1cc2ccc(C)cc2nc1Cl to CC(C)(C)OC(=O)NCc1cc(F)ccc1/C=C/S(=O)(=O)NCCc1ccccc1, the activation rises from -1.8% to 0.64%.

Compared with C=C(C)C#CC(Cc1ccccc1)N(CC1CC1)/C(N)=N/C(=O)OCc1ccccc1 (stereo unspecified), COC(=O)C1=C(C)N(Cc2cccc(C(F)(F)F)c2)C(=NCc2ccccc2)NC1c1ccccc1C(F)(F)F (stereo unspecified) is lower in activation: 1.8% for the first, -1.64% for the second.

Going from COc1cc(/C=C/C(=O)O)cc(S(=O)(=O)Nc2ccccc2SC)c1OC to COc1cc(/C=C/C(=O)OCC(=O)NCCCc2ccccc2)ccc1O, the activation falls from 1.71% to -1.55%.

First: Cn1ncc2c(NNC(=O)Cc3cccc4ccccc34)ncnc21
Second: O=C(COC(=O)c1cc(=O)[nH]c2ccccc12)NCc1cccc(Cl)c1
The activation of the first is lower: -0.95% for the first, 0.1% for the second.

Compared with Cc1ccc(CCNC(=O)c2ccc3nc4ccccc4c(=O)n3c2)cc1, COCCNC(=O)c1ccc(-n2c(SCc3cccnc3)nc3ccccc3c2=O)cc1 is lower in activation: 3.9% for the first, -1.1% for the second.

First: COC(=O)Cc1nnn2c1[C@H](C)[C@H](c1ccccc1Br)OCC2
Second: COc1ccccc1C1C(C(N)=O)=C(C)Nc2nc(CCCO)nn21 (stereo unspecified)
The activation of the first is lower: -0.72% for the first, 0.62% for the second.

Going from C=CCn1cc(C(=O)NCc2ccc(Cl)cc2)c(=O)c2cc(S(=O)(=O)N(CC)CC)ccc21 to CC(=O)C1=C(C)N(Cc2ccc(Cl)cc2)C(=S)NC1c1ccc(F)cc1 (stereo unspecified), the activation rises from 0.3% to 3.22%.

First: CC(=O)c1cc(C#N)c(SCC(=O)Nc2nccs2)nc1C
Second: CC(=O)c1cc(C#N)c(N2CC(C)OC(C)C2)nc1C (stereo unspecified)
The activation of the first is higher: 8.08% for the first, 0.39% for the second.

First: Cc1ccc(Cc2c(-c3ccc(Cl)cc3)nc3c4ccccc4ccn23)cc1
Second: Cc1ccc(Cc2c(-c3ccc(C)cc3)nc3c4ccccc4ccn23)cc1
The activation of the first is higher: 4.25% for the first, 0.89% for the second.

First: CC(C(=O)N=Nc1c(O)n(C)c2ccc(Br)cc12)n1cnc2ccccc2c1=O (stereo unspecified)
Second: O=C(CSc1nc2ccccc2c(=O)n1Cc1ccc(F)cc1)NCC1CCCO1 (stereo unspecified)
The activation of the first is lower: 0.17% for the first, 0.43% for the second.

Going from N#Cc1ccc(OCCCN2CCC(C(O)(c3ccccc3)c3ccccc3)CC2)c(F)c1 to O=c1[nH]c(-c2ccccc2)cn1C1CCN(Cc2ccc(-c3nc4ccc(F)cc4nc3-c3ccccc3)cc2)CC1, the activation rises from 0.54% to 2.08%.

First: Cc1cccc(-n2ncc(Cl)c(Cl)c2=O)c1
Second: CCOc1ccc(Oc2c(Cl)cnn(-c3ccc(C)cc3)c2=O)cc1
The activation of the first is lower: -2.03% for the first, 1.52% for the second.

Going from CC1=C(C(=O)NC2CC(C)(C)Cc3c2cnn3-c2ccc(C)cc2)OCCO1 (stereo unspecified) to CCCNC(=O)CCc1c(C)nc2c(c(C)nn2-c2ccc(C)cc2)c1C, the activation rises from -2.28% to -0.59%.

First: COC(=O)[C@H](C(C)C)N(CCCc1cn(Cc2ccccc2)nn1)S(=O)(=O)c1ccc(F)cc1Br
Second: O=S1(=O)c2c(NCc3ccco3)cccc2Oc2ccccc2CN1Cc1cn(Cc2cccc(C(F)(F)F)c2)nn1
The activation of the first is lower: -3.54% for the first, -3.4% for the second.

Compared with COC(=O)C[C@@H]1C=C[C@@H](NC(=O)c2ccc3c(c2)OCO3)[C@@H](CO)O1, COc1cccc(NC(=O)CSc2nccn(-c3ccc4c(c3)OCCO4)c2=O)c1 is higher in activation: -0.93% for the first, 0.16% for the second.

First: CC12CCC(C(=O)N3CCN(c4ncccn4)CC3)(c3nc4ccccc4nc31)C2(C)C (stereo unspecified)
Second: CC1=C(N2CCN(c3ncccn3)CC2)CCC1=O
The activation of the first is lower: -2.77% for the first, 1.9% for the second.

Compared with CN1C(=O)C(Br)(Br)CC1c1cccnc1 (stereo unspecified), COc1ccc(/C=C2\CC3(OC(C)=O)CCCN2C3)cc1 (stereo unspecified) is lower in activation: 2.1% for the first, -5.68% for the second.

First: Cc1csc(NC(=O)CSc2nc(=O)n(CCCN(C)C)c3c2CCC3)n1
Second: COc1cc(SC)ccc1C(=O)Nc1nc(C)cs1
The activation of the first is higher: -0.31% for the first, -15.3% for the second.

First: COc1ccc(CN2C[C@H]3CON(C)[C@H]3C[C@H]2c2ccc(-c3cccc(F)c3)cc2)cc1
Second: CN1OC[C@@H]2CN(C(=O)c3ccc(-c4ccccc4)cc3)[C@H](c3ccc(-c4cccc(F)c4)cc3)C[C@@H]21
The activation of the first is lower: -1.7% for the first, 2.92% for the second.

First: O=C(NCc1ccccc1Cl)c1ccc2c(=O)n(CC3CCCO3)c(=S)[nH]c2c1 (stereo unspecified)
Second: CN(C(=O)COC(=O)c1cc(=O)[nH]c2ccccc12)C1CCCCC1
The activation of the first is lower: 1.69% for the first, 6.7% for the second.

Compared with O=S1(=O)c2c(cccc2N2CCCCC2)O[C@H](COCc2ccccc2)CN1C1CC1, O=C(C1CCCN1S(=O)(=O)c1ccccc1)N1CCc2ccccc2C1 (stereo unspecified) is lower in activation: -1.38% for the first, -1.43% for the second.

Going from O=[N+]([O-])c1ccc2c(c1)C(N1CCOCC1)/C(=C/C1(O)CCCCC1)O2 (stereo unspecified) to C/C(=N\NC(=S)NC1CCCCC1)c1ccc(C)o1, the activation rises from -1.36% to 3.96%.

Compared with CCOC(=O)C1CCN(C(=O)C(C)(C)NC(=O)Nc2ccc(F)c(F)c2)CC1, CCC(C)(C)C1CCC(=NNC(=O)c2ccc(Br)o2)CC1 (stereo unspecified) is higher in activation: -0.28% for the first, 7.56% for the second.

Going from COc1ccc(-c2nc3n(c2Br)CCC3)cc1 to COc1ccc(/C=N/Nc2ncnc3sc4c(c23)CCCC4)cc1O, the activation rises from 5.25% to 5.98%.

Compared with O=C(CSc1nnc(COc2ccccc2)n1-c1ccc(Cl)cc1)Nc1ccc2c(c1)OCO2, CC(C)(C)C1CCC(=NNC(=O)c2cc(-c3ccccc3)n[nH]2)CC1 (stereo unspecified) is higher in activation: -1.26% for the first, 6.27% for the second.

Compared with CC(CNC(=O)c1ccc(Br)o1)NC(=O)c1ccc(Br)o1 (stereo unspecified), CCOC(=O)[C@]12CCCC3=C1N(CCC3)C(=O)[C@@H](CC(=O)NCC13CC4CC(CC(C4)C1)C3)C2 is higher in activation: -3.41% for the first, 0.11% for the second.

In the case of O=C(Nc1ccc2c(c1)CCC2)c1ccc(Br)s1, the activation is reported as 19.2% (active).
With Cc1cc(OCc2cc(C(=O)NCc3cc(C(C)C)no3)no2)cc(C)c1Cl the activation was 15.1% (active).
CCOC(=O)c1ccc2c(c1)nc(C)n2CC was tested, and the activation was 12.8% (active).
With Cc1ccc2cc(/C=N/Nc3ccc(C(=O)O)cc3)c(Cl)nc2c1 the activation was 11.9% (active).
With Cc1ccc(C(=O)NNc2ncnc3ccccc23)cc1 the activation was 16% (active).
With CC(=O)c1cc(C#N)c(SCC(=O)C(C)(C)C)nc1C the activation was 27.1% (active).
c1ccc(Cc2c(-c3ccco3)nc3c4ccccc4ccn23)cc1 was tested, and the activation was 22.7% (active).
With C=CCNc1cnn(-c2ccc(C)cc2)c(=O)c1Cl the activation was 12.7% (active).
In the case of c1cnc(N2CCN(c3ccc4ccccc4n3)CC2)nc1, the activation is reported as 13.8% (active).
CN1OC[C@@H]2CN[C@H](c3ccc(-c4ccccc4)cc3)C[C@@H]21 was tested, and the activation was 10.5% (active).
In the case of CCCNC(=O)c1c(Cl)cnn1-c1ccc(C)cc1, the activation is reported as 14.5% (active).
For O=C(Nn1c(SCc2ccc([N+](=O)[O-])cc2)nc2ccccc2c1=O)c1ccc(F)cc1, the activation was 16.4% (active).
COc1ccc(/C=C2\N=C3CCCN3C2=O)cc1 was tested, and the activation was 13% (active).
CC(C)(C)C1CCC(=NNC(=O)c2ccc(Br)o2)CC1 (stereo unspecified) was tested, and the activation was 11.6% (active).
In the case of C/C(=N/NC(=O)c1ccc(Br)o1)c1ccc(C)o1, the activation is reported as 11.9% (active).
COc1cc(SC)ccc1C(=O)Nc1cc(C)ccn1 was tested, and the activation was 15.5% (active).
For CC1CCN(C(=O)COC(=O)c2cc(=O)[nH]c3ccccc23)CC1, the activation was 12.3% (active).
With COc1cc(/C=N/Nc2nc3ccccc3s2)ccc1O the activation was 15% (active).
